Screening data as filed in PubChem.
MARV entry inh: qHTS for inhibitors of binding or entry into cells for Marburg Virus; Marburg virus pseudotyped entry inhibition, cell reporter; Potency, µM (titrated, usually from 37.8 µM), actives largely listed as inhibitors; 300,000 tested, 1.8% active; calls by dose curve; tested in HEK293 cells
HCV inh: qHTS Assay for Inhibitors of Hepatitis C Virus (HCV). Huh7.5.1 HCVcc-Cre infection, luciferase reporter, 44 h. Potency, µM (top dose mostly 41.8 µM), actives largely listed as inhibitors. 340,000 tested, 3.4% active; active = well fitted inhibition curve with a large enough effect; inconclusive = small, poorly fitted or top-dose-only effect, or another doubt; inactive = no such curve, though single readings can be large or run the other way
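HCVcc-Cre virus at an moi near 0.5 was added right after compound to cells cultured 4 h from seeding (1,000 cells/well). Luciferase activity was determined 44 h later, 15 min after substrate addition at RT.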
LASV entry inh: qHTS for Inhibitors of binding or entry into cells for Lassa Virus | 300,000 tested, 1.2% active | Lassa virus pseudotype entry inhibition, cell reporter | Potency, µM (highest dose often 37.9 µM), hits mostly inhibitors | AID 540256, 2011; calls by dose curve; tested in HEK293 cells; note: nearly all actives have a fitted effect of over 50% in size
SARS PLP yeast: qHTS of Yeast-based Assay for SARS-CoV PLP | Potency, µM (titrated, usually from 32.9 µM), actives largely listed as activators | AID 485353, 2010 | S. cerevisiae expressing SARS-CoV PLpro, growth rescue | 330,000 tested, 0.19% active; calls by dose curve; note: nearly all actives have a fitted effect of over 55% in size
HCMV antiviral: qHTS Assay for inhibitors of the human cytomegalovirus (HCMV); HFF cells, HCMV-luciferase reporter, 72 h; active compounds read low; activity change, negative = inhibition, % at 57.5 µM; 410,000 tested, 4.5% active; in the data active = activity change below about -60%; inconclusive = no clear call, values can overlap the other calls; inactive = above about -39%
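Screen run at 2 compound doses on HFFs infected with reporter HCMV, MOI 1 PFU/cell. Luciferase activity from cell lysates at 72 h post infection gave inhibition relative to buffer-only and Salinomycin wells.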
FMDV antiviral: High Throughput Screening for Foot and Mouth Disease Virus Antivirals. FMDV antiviral cell-based qHTS. Potency, µM (titrated, usually from 57.9 µM), hits mostly inhibitors. 410,000 tested, 1.2% active; calls by dose curve; tested in HEK293T cells; note: read-out not given here; nearly all actives have a fitted effect of over 45% in size
Hits are given with their value; i = inactive; ? = inconclusive; nt = no result given; ! = a repeat was not active. Most compounds without a hit are left out; they make up all but 8% or so of the library.

SMILES | MARV entry inh | HCV inh | LASV entry inh | SARS PLP yeast | HCMV antiviral | FMDV antiviral
O=C1NC(=S)N(c2ccccc2)C(=O)/C1=C/c1ccco1 | ? | i | i | i | i | 35.5µM
COc1cccc(Nc2ccccc2C(=O)O)c1 | i | i | ? | i | i | i
COc1ccccc1CNC(=O)CN1C(=O)COc2ccc(S(=O)(=O)Nc3ccccc3)cc21 | nt | nt | i | nt | i | i
Cc1ccc(NC(=O)CN2C(=O)COc3ccc(S(=O)(=O)N4CCCCCC4)cc32)cc1Cl | nt | nt | ? | nt | -84 | i
Cc1ccc(/C=C2/NC(=O)N(Cc3ccccc3F)C2=O)o1 | i | i | i | i | -72.3 | i
CC(=O)CCc1oc2c([N+](=O)[O-])cccc2c1-c1ccc(C)o1 | nt | 13µM | nt | i | i | i
COc1ccc(C(=O)c2cc([N+](=O)[O-])ccc2N2CCCC2)cc1 | ? | ? | ? | i | i | ?
Cc1cccc2c1nc(-c1ccccc1)n1cnnc21 | i | i | i | i | -69 | ?
CCCC(O)(c1ccc(Cl)cc1)C(CN1CCOCC1)c1ccc(Cl)cc1 (stereo not given) | 7.94µM | i | i | i | i | ?
COc1ccc(S(=O)(=O)Nc2cc3c4c(oc3c3ccccc23)CCCC4=O)cc1 | ? | ? | 7.08µM | i | i | i
CCN1C(=NCC(C)C)NC(c2cccc(F)c2)C(C(=O)OC)=C1C (stereo not given) | i | nt | nt | nt | nt | nt
Cc1cnc(-n2ncc(C(=O)NCc3ccncc3)c2C(C)C)nc1-c1ccc(F)cc1 | nt | nt | nt | nt | nt | i
CCN1CCN(C(c2ccc(SC)cc2)c2c(O)cc(C)n(Cc3ccco3)c2=O)CC1 (stereo not given) | nt | nt | i | nt | i | i
CC(C)(C)OC(=O)N(Cc1ccccc1)Cc1ccccc1OCc1ccc(NC(=O)C2CCC2)cc1 | nt | ? | nt | nt | -90 | i
COC(=O)c1ccc2nc(Nc3nc4c(F)cc(F)cc4s3)sc2c1 | 7.31µM | i | 3.16µM | i | -70.4 | 0.251µM
CCc1cccc(N2C(=O)N(Cc3c(F)cccc3Cl)c3ccccc3S2(=O)=O)c1 | nt | nt | i | nt | i | i
CCN(CC)CCNc1ccc(CO)c2oc3ccccc3c(=O)c12 | nt | nt | nt | nt | -89.5 | i
COc1cc(C)ccc1OCC(=O)OCC(=O)c1[nH]c(C)c(C(C)=O)c1C | i | i | i | ? | i | i
COc1ccc(NC(=O)CSc2ncc3c(n2)-c2cc(Cl)ccc2N(Cc2ccccc2F)S3(=O)=O)cc1 | nt | nt | i | nt | i | i
COc1ccc(-c2noc(CCCC(=O)NC3CCCC3)n2)cc1 | ? | 12.6µM | ? | i | -80.4 | ?
OC(COCc1ccc(Cl)cc1)CN1CCCCC1 (stereo not given) | nt | i | nt | i | i | i
CCc1nn(CC(=O)NCc2cccc(OC)c2OC)c(=O)c2cc3occc3n12 | i | nt | nt | nt | i | i
COc1ccccc1CC(=O)Nc1ccc(-c2noc(COc3ccc(Cl)c(C)c3)n2)cc1 | i | i | ? | i | -67.0 | i
CCCCS(=O)(=O)N1C2=NC3=C(C(=O)N(CCOC)C3=O)C3N(C)c4ccccc4[C@]23C[C@H]1CO (stereo not given in full) | i | nt | nt | nt | nt | nt
CC(C)Oc1cccc(C(=O)Nc2ccccc2N2CCOCC2)c1 | i | ? | i | i | i | i
SMILES | MARV entry inh | HCV inh | LASV entry inh | SARS PLP yeast | HCMV antiviral | FMDV antiviral
COc1ccc(C(=O)C2CCCN(Cc3cccn3-c3nccs3)C2)cc1F (stereo not given) | ? | i | ? | i | -64.5 | i
CCc1ccccc1-n1nnc(-c2nsc(NC(=O)c3ccc(C)c(C)c3)n2)c1C | nt | nt | ? | nt | -92.3 | 11.2µM
Cc1ccc(SCC(=O)Nc2cccc(S(=O)(=O)N3CCOCC3)c2)cc1C | nt | ? | nt | i | i | i
CCOC(=O)c1cccc(NC(=O)CSc2ncc3c(n2)-c2ccc(Cl)cc2N(Cc2ccccc2)S3(=O)=O)c1 | nt | nt | i | nt | i | i
CSc1cccc(NC(=O)c2ccc3c(c2)CCCN3S(C)(=O)=O)c1 | i | nt | ? | nt | ? | ?
CCc1cc2c(cc3c(=O)n(CC(=O)N4CCC(C)CC4)nc(CC)n32)s1 | i | nt | nt | nt | i | i
CC(=O)N1c2ccccc2CC1C(=O)N1CCN(c2cccc(Cl)c2)CC1 (stereo not given) | nt | nt | i | nt | i | i
COc1cccc(N2C(=O)/C(=C/c3ccc(C)o3)C(=O)NC2=S)c1 | nt | i | nt | i | i | 17.8µM
CC(C)Oc1ccc(S(=O)(=O)N2CCOCC2)cc1NC(=O)CCCSc1ccccc1 | ? | 11µM | i | i | i | i
CCOC(=O)c1cc(-c2ccccc2)n(-c2cccc(C(=O)Nc3cccc(C(C)=O)c3)c2)c1C | nt | nt | i | nt | i | i
